Data from the supplement of paper PMC10670038.
Structures can show the parent of a compound that is named as a salt. ± gives the standard deviation of the averaged measurements. Whole data set: some 2,000 compounds, median “relative cell viability vs DMSO, compound + 0.2 uM CuET” near 1, cut for the lowest 2% near 0.25. What follows is part of a selection rich in the lowest values, with near analogues and random picks from the rest.

Each compound was assayed on TE10 (assay: relative cell viability vs DMSO, compound + 0.2 uM CuET (fraction); TE10 is an esophageal squamous carcinoma line; higher = less cytotoxic). Conditions: 2 µM; co-treatment: CuET (bis(diethyldithiocarbamate)copper) 0.2 uM; 48 h.
Experimental: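 TE10 ESCC cells (1,000/well, 384-well plates) were treated with Selleck bioactive library compounds at 2 uM combined with 0.2 uM CuET (copper diethyldithiocarbamate) for 48 h. Viability was read by CellTiter-Glo and expressed relative to DMSO wells. Two technical replicates (A, B).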
C=CC(=O)Nc1cccc(Nc2nc(Nc3ccc(OCCOC)cc3)ncc2F)c1 was tested, and the relative cell viability was 0.892 ± 0.11.
O=S(=O)(c1ccccc1)N(CC(F)(F)F)c1ccc(C(O)(C(F)(F)F)C(F)(F)F)cc1 was tested, and the relative cell viability was 1 ± 0.084.
Compound CC(C)(O)C1CCC(C)(C2C(O)CC3(C)C4CC(OC5OC(CO)C(O)C(O)C5O)C5C(C)(C)C(OC6OCC(O)C(O)C6O)CCC56CC46CCC23C)O1 (configuration not stated) [Astragaloside A] has a relative cell viability of 1.15 ± 0.069.
With O=C(/C=C/c1ccc(CN(CCO)CCc2c[nH]c3ccccc23)cc1)NO [LAQ824 (Dacinostat)] the relative cell viability was 0.145 ± 0.0072.
OCc1c[nH]c2ccccc12 [Indole-3-carbinol] showed a relative cell viability of 1.1 ± 0.11.
With O=C(O)CCCc1c[nH]c2ccccc12 [3-Indolebutyric acid (IBA)] the relative cell viability was 1.12 ± 0.072.
CC1(C)CCCC2(C)C1CCC1(C)OC(=O)CC12 (configuration not stated) [Sclareolide] was tested, and the relative cell viability was 1.05 ± 0.085.
With O=S(=O)(NCCNCC=Cc1ccc(Br)cc1)c1cccc2cnccc12 the relative cell viability was 1.12 ± 0.058.
For CCN(CC)C(=S)SSC(=S)N(CC)CC [Disulfiram], the relative cell viability was 0.0338 ± 0.0054.
Work on Cn1cc(-c2[nH]c3cc(NC(=O)[C@H](N)C4CCCCC4)cc4c3c2C=NNC4=O)cn1 yielded a relative cell viability of 0.702 ± 0.016.
NC(=O)C1CCCc2c1[nH]c1ccc(Cl)cc21 (configuration not stated) [EX 527 (Selisistat)] was tested, and the relative cell viability was 1.15 ± 0.033.
CC(C)c1cc2c(N3CCN(C4=NCC(C)(C)S4)CC3)ncnc2s1 [MI-3 (Menin-MLL Inhibitor)] was tested, and the relative cell viability was 0.972 ± 0.023.
CC1(C)CCC2=C(O1)c1ccccc1C(=O)C2=O [Beta-Lapachone] was tested, and the relative cell viability was 0.246 ± 0.051.
Work on CC1=CC(=O)c2ccccc2C1=O [Menadione] yielded a relative cell viability of 0.671 ± 0.13.
For C=CC(=O)Nc1cc(Nc2nccc(-c3c[nH]c4ccccc34)n2)c(OC)cc1N(C)CCN(C)C, the relative cell viability was 0.476 ± 0.0093.
In the case of Cc1ccc(-n2[nH]c(C)c(N=Nc3cccc(-c4cccc(C(=O)O)c4)c3O)c2=O)cc1C [Eltrombopag Olamine], the relative cell viability is reported as 1.145 ± 0.0091.
Cc1ccc(-n2[nH]c(C)c(N=Nc3cccc(-c4cccc(C(=O)O)c4)c3O)c2=O)cc1C [Eltrombopag] showed a relative cell viability of 1.04 ± 0.1.
In the case of OC(CC1c2ccccc2-c2cncn21)C1CCCCC1 (configuration not stated), the relative cell viability is reported as 1.13 ± 0.055.
C#Cc1cccc(Nc2ncnc3cc(OCCOC)c(OCCO)cc23)c1 was tested, and the relative cell viability was 1.02 ± 0.013.
Compound C#Cc1cccc(Nc2ncnc3cc(OC)c(OCCCCCCC(=O)NO)cc23)c1 has a relative cell viability of 0.182 ± 0.024.
C#Cc1cccc(Nc2ncnc3cc(OCCOC)c(OCCOC)cc23)c1 [Erlotinib HCl (OSI-744)] showed a relative cell viability of 1.18 ± 0.1.
C#Cc1cccc(Nc2ncnc3cc(OCCOC)c(OCCOC)cc23)c1 [Erlotinib] gave a relative cell viability of 0.996 ± 0.091.
Compound CN(C)C(=O)c1ccc(S(=O)(=O)c2ccc(NC(=O)C(C)(O)C(F)(F)F)c(Cl)c2)cc1 (configuration not stated) has a relative cell viability of 1.2 ± 0.14.
Compound CCc1cnn2c(NCc3ccc[n+]([O-])c3)cc(N3CCCC[C@H]3CCO)nc12 has a relative cell viability of 0.842 ± 0.12.
COCC[n+]1c2c(n(Cc3cnccn3)c1C)C(=O)c1ccccc1C2=O [YM155 (Sepantronium Bromide)] gave a relative cell viability of 0.111 ± 0.0058.
CCCCCCCCCCCCCCCc1cccc(O)c1C(=O)O [Anacardic Acid] was tested, and the relative cell viability was 1.26 ± 0.019.
CC1(C)Cc2c(-c3ccccc3)c(-c3ccc(Cl)cc3)c(CC(=O)O)n2C1 [Licofelone] showed a relative cell viability of 1.17 ± 0.023.
N#Cc1ccc2[nH]c(O)c(-c3ccc(CN4CCOCC4)cn3)c2c1 showed a relative cell viability of 1.4 ± 0.13.
With Cc1nc2ccc(-n3ncc(C(=O)c4cc5ccccc5[nH]4)c3N)cc2[nH]1 the relative cell viability was 0.987 ± 0.053.
O=C(Nc1cccc(Cl)c1)c1ccccn1 was tested, and the relative cell viability was 1.24 ± 0.1.
Clc1ccc(NN=C(c2ccccc2)c2ccccn2)nc1 showed a relative cell viability of 0.03199 ± 0.00018.
With CN(C)C(=S)NN=C(c1ccccn1)c1ccccn1 the relative cell viability was 0.943 ± 0.047.
In the case of CC(=O)N[C@@H](CC(C)C)C(=O)N[C@@H](CC(C)C)C(=O)N[C@H](C=O)CCCNC(=N)N [Leupeptin Hemisulfate], the relative cell viability is reported as 1.16 ± 0.025.
For N#CC(=Cc1ccc(-c2cc(Cl)ccc2Cl)o1)C(=O)Nc1cccc2ncccc12, the relative cell viability was 1.06 ± 0.03.
In the case of COc1cc(C=CC(=O)N2CCC=CC2=O)cc(OC)c1OC [Piperlongumine], the relative cell viability is reported as 0.392 ± 0.035.
CC(NC(=O)Cc1cc(F)cc(F)c1)C(=O)NC1C(=O)N(C)c2ccccc2-c2ccccc21 (configuration not stated) was tested, and the relative cell viability was 0.97 ± 0.13.
For CC1=NN(c2ccc(C(=O)O)cc2)C(=O)C1=Cc1ccc(-c2cc(C)c(C)cc2[N+](=O)[O-])o1, the relative cell viability was 0.872 ± 0.091.
Compound Cc1nc(-c2cn3c(n2)-c2ccc(-c4cnn(C(C)(C)C(N)=O)c4)cc2OCC3)n(C(C)C)n1 has a relative cell viability of 0.675 ± 0.072.
With OCc1ccc(-c2ccc(-c3ccc(CO)s3)o2)s1 the relative cell viability was 0.225 ± 0.01.
CC(=O)OCC(=O)[C@@]12N=C(C)O[C@@H]1C[C@H]1[C@@H]3CCC4=CC(=O)C=C[C@]4(C)[C@H]3[C@@H](O)C[C@@]12C [Deflazacort] showed a relative cell viability of 1.03 ± 0.012.
For CCOc1nc2cccc(C(=O)O)c2n1Cc1ccc(-c2ccccc2-c2nnn[nH]2)cc1 [Candesartan], the relative cell viability was 1.06 ± 0.031.
Compound CN(C)Cc1cccc(N=C(c2ccccc2)c2c(O)[nH]c3cc(C(N)=O)ccc23)c1 has a relative cell viability of 0.952 ± 0.014.
